CYP2C9 act – human CYP2C9 activators, primary screen, biochemical, luminescence | recombinant CYP2C9, luciferin-H conversion; hits give high values; factor 1 = untreated enzyme, 0 = blocked | activation factor at 5 µM | Cytochrome P450 2C9 (Homo sapiens), P11712 | hit rate 1.4% among 96,000 | AID 1024, 2008;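 active means activation factor of 2 or more for CYP2C9 at a 5 µM dose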
Target sequence (P11712 whole entry, looked up): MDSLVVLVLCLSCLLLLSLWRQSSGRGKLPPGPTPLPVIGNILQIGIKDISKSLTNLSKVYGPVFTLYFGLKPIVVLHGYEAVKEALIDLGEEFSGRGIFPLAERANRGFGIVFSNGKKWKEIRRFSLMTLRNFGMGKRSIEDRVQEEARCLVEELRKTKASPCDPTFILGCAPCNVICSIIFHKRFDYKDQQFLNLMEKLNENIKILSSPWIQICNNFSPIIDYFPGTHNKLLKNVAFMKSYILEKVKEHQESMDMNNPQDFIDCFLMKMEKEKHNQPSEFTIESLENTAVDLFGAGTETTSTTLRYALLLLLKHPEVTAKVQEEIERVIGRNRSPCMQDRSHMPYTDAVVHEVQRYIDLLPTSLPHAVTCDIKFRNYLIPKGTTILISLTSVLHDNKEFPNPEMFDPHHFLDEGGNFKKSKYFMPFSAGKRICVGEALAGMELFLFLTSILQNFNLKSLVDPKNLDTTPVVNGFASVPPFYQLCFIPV
PostGolgi ctrl – growth inhibition of yeast control strain, primary screen, counter-screen for post-Golgi transport modulator project. hit rate 5% among 98,000. efflux-deficient yeast background strain, growth absorbance A615, 16 h. inhibition, % at 10 µM
CYP2C19 act – human CYP2C19 activators, primary screen, biochemical, luminescence; AID 1025, 2008; Cytochrome P450 2C19 (Homo sapiens), P33261; activation factor at 5 µM; recombinant CYP2C19, luciferin-H EGE luminescence; hits give high values; 0 = fully inhibited enzyme, 1 = untreated enzyme; 96,000 tested, under 10 active;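 active means activation factor of at least 2 at 5 µM in the primary screen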
CYP2C9 inhib – blockers of cytochrome P450 2C9 activity – biochemical, luminescence, ADME assay, primary screen | P11712 | CYP2C9 Supersomes, luciferin-H conversion | inhibition, % at 5 µM | hit rate 20% among 96,000 | AID 777, 2007;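 active means blocking of liver enzyme CYP2C9 beyond about 50% at 5 µM, limit read from the data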
CYP2C19 inh – blockers of cytochrome P450 2C19 activity – biochemical, luminescence, ADME assay, primary screen. inhibition, % at 5 µM. hit rate 21% among 96,000. CYP2C19 Supersomes, luciferin-H EGE luminescence, 30 min;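 active means CYP2C19 inhibition above a set limit at 5 µM in the primary screen, cut at about 50% in these data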
PostGolgi yeast – phenotypic screen on post-Golgi transport, primary screen; AID 739, 2007; inhibition, % at 10 µM; post-Golgi transport phenotypic cell assay; hit rate 0.9% among 98,000;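 further: yeast cells grown in 1536-well plates; yeast grown about 18 h at 30C before absorbance read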
Large screens that a line does not name were inactive. These entries were drawn from the full list. Unless noted, no stated cut-off is given here; in the data, active means inhibition above about 30%; inactive means the rest.

CC(/C=N/N1CCN(c2ccccc2)CC1)=C\c1ccccc1	none
COc1ccc(C)cc1NC(=O)CSc1nnc(COc2ccc(Cl)cc2)n1Cc1ccco1	PostGolgi ctrl 40.0
CN(C)S(=O)(=O)c1ccc(C(=O)N2CCC(c3nc4ccccc4o3)CC2)cc1	none
COc1ccc(NC(=O)CN(C2CCCCC2)S(C)(=O)=O)cc1Cl	none
Cc1ccc(C)c(N(CC(=O)NC2CCCCC2)C(=O)CCC(=O)Nc2ccccn2)c1	CYP2C9 inhib 80.2, CYP2C19 inh 65.9 (no result: PostGolgi ctrl, PostGolgi yeast)
Clc1ccccc1-c1ccc(CN2CCN(c3ccccc3)CC2)o1	CYP2C9 inhib 64, CYP2C19 inh 74
CCn1c(=O)c(C(=O)NCCc2ccccc2)c(O)c2ccccc21	CYP2C19 inh 50
Cc1ccccc1NC(=O)c1sc2nc3c(c(-c4ccco4)c2c1N)CCC3	none
O=C(CSc1nnc(-c2ccco2)o1)NC1CCCCCC1	CYP2C19 inh 75
COc1ccc(/C=C(/NC(C)=O)C(=O)O)cc1	none
O=C(O)CC1NC(=O)N(c2ccc(Cl)cc2)C1=O (stereo unspecified)	none
Cc1ccc(-n2nc3c(c2NC(=O)c2ccc(S(=O)(=O)N4CCOCC4)cc2)CSC3)c(C)c1	CYP2C9 inhib 67
O=C(C1CCN(S(=O)(=O)c2cccnc2)CC1)N1CCCCC1	none
O=C(CSCc1ccc(Cl)cc1)Nc1ccccc1C(=O)N1CCOCC1	none
CC1CCCCC1NC(=O)CC1Oc2ccccc2NC1=O (stereo unspecified)	none
COc1ccccc1OC(=O)c1ccc(S(=O)(=O)N(C)C)cc1	CYP2C9 inhib 52
CN(C)CCNC(=O)c1c(O)c2c([nH]c1=O)CCCC2	none
O=C(NC1CCCC1)C(c1cccs1)N(Cc1ccco1)C(=O)c1csnn1 (stereo unspecified)	none
COc1ccc(S(=O)(=O)N(CC(=O)N/N=C/c2cccs2)c2ccc(C)cc2)cc1OC	CYP2C19 inh 99
COc1ccc(CNC(=O)Cn2cc([N+](=O)[O-])nc2C)cc1	none
COc1ccc(NS(=O)(=O)c2cc(-c3nnnn3C)ccc2OC)cc1	none
CC1CCCCN1C(=O)Cc1ccc(Cl)cc1 (stereo unspecified)	CYP2C19 inh 96.0
COC(=O)Nc1ccc(S(=O)(=O)N2c3ccccc3CCC2C)cc1 (stereo unspecified)	PostGolgi ctrl 34
O=c1c2ccccc2nc2n1C(CSc1ccc(Br)cc1)CN2 (stereo unspecified)	none
COc1ccc(S(=O)(=O)N2CCN(C(=O)c3c(-c4ccccc4)noc3C)CC2)cc1	none
COc1ccc(N2C(=O)NC3CC2(C)Oc2ccccc23)cc1OC (stereo unspecified)	none
Cc1ccc(OCC(O)CN2CCN(c3ccccc3)CC2)cc1 (stereo unspecified)	none
COc1ccc(-n2cnnc2SCC(=O)NC2CCS(=O)(=O)C2)cc1 (stereo unspecified)	none
O=C(NCc1cccnc1)C1c2ccccc2C(=O)N1Cc1ccco1 (stereo unspecified)	CYP2C19 inh 78.3
O=C(c1cnc2n(c1=O)CCS2)N(C1CCCCC1)C1CCCCC1	none
CCOC(=O)c1cnc(SC)nc1Oc1cccc(NC(=O)c2ccc(C)cc2)c1	none
CCOc1ccc(S(=O)(=O)Nc2cc(Sc3ncn[nH]3)c3oc(=O)sc3c2)cc1	CYP2C9 inhib 66.8, CYP2C19 inh 69.0
Cc1ccc(CSCC(=O)Nc2ccc3c(c2)OCO3)cc1	CYP2C19 inh 59
COC(=O)c1cc(OC)c(OC)cc1NC(=S)N1CCN(Cc2ccccc2)CC1	CYP2C19 inh 100
CCOC(=O)C1CCN(C(=O)COc2ccc(N(C)S(=O)(=O)c3cccs3)cc2)CC1	CYP2C9 inhib 90.0, CYP2C19 inh 61.5
CN1C(=O)C2(OCC(COc3ccc(Cl)cc3)O2)c2ccccc21 (stereo unspecified)	none
C=CCOC(=O)C1=C(C)NC(SCC(=O)OCC)=C(C#N)C1c1ccc(O)c(OC)c1 (stereo unspecified)	CYP2C9 inhib 100, CYP2C19 inh 99
CCn1nc(CC(=O)Nc2ccc(-n3cnnn3)c(OC)c2)c2ccccc2c1=O	none
COc1ccccc1N1CCN(/N=C\c2ccc(C)o2)CC1	none
CCN(CC)C(=O)CN(c1cccc(C(F)(F)F)c1)S(C)(=O)=O	none
CC1(c2cccs2)CC(c2cccs2)=C(C#N)C(=O)N1 (stereo unspecified)	CYP2C19 inh 79

Compound activity deposited in PubChem BioAssay by several laboratories.
